ALDH1A1 inh-1: inhibitors of human aldehyde dehydrogenase 1A1; P00352; Purified ALDH1A1, NADH fluorescence, propionaldehyde substrate; Potency, µM (series often up to 75.3 µM), inactives show at the top dose activity, negative = inhibition, actives largely listed as inhibitors; 7.3% of 220,000 active; AID 1030; active means well fitted inhibition curve with a large enough effect, not every such curve was filed as active; inconclusive means small, poorly fitted or top-dose-only effect, or another doubt; inactive means no such curve, though single readings can be large or run the other way;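 further: potency means the concentration at half of the fitted maximal effect; plate controls were no enzyme wells and a reference inhibitor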
Target sequence (P00352 whole entry, looked up): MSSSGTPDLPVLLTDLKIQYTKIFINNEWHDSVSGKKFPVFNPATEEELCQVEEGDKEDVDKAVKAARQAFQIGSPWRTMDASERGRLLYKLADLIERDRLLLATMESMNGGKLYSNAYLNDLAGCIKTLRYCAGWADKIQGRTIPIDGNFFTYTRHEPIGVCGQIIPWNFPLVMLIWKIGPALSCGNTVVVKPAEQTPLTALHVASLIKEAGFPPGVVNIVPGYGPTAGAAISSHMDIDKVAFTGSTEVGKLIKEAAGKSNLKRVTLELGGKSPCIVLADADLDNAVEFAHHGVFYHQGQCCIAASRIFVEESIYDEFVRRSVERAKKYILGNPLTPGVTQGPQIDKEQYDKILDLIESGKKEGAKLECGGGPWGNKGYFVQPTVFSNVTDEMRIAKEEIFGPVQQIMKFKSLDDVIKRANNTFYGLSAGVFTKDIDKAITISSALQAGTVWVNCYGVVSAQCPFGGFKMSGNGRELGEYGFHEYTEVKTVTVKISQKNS
PNC inhibitor: blocks assembly of the perinucleolar compartment; PC3M PTB-GFP, PNC prevalence imaging, 16 h; stronger effect = lower value; activity change (PNC), negative = inhibition, % at 10 µM; 3.1% of 140,000 active; AID 2417;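 active means readout at or below -70, meaning at least 70% loss of cells showing the perinucleolar compartment, a nuclear body marking cancer cells; inconclusive means readout between -30 and a set limit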;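 further: plate controls were DMSO wells for no effect and camptothecin positive control wells for full effect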
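PC3M cells stably expressing PTB-GFP, 750–1000 cells/well, treated 16 h at 37 °C with compound (23 nl of library stock), in duplicate. After paraformaldehyde fixation and Hoechst stain, imaged at 20x; PNC prevalence scored by image analysis.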
HPGD block: inhibitors of human 15-hydroxyprostaglandin dehydrogenase (HPGD); P15428; purified HPGD, NADH fluorescence kinetic, PGE2 substrate; Potency, µM, without a hit: at the top dose activity change, negative = inhibition, most hits filed as inhibitors; 4.3% of 150,000 active; AID 894; active means well fitted inhibition curve with a large enough effect, not every such curve was filed as active; inconclusive means small, poorly fitted or top-dose-only effect, or another doubt; inactive means no such curve, though single readings can be large or run the other way; further: potency means the concentration at half of the fitted maximal effect; on the % scale 0 is the no-effect control and ±100 the full control effect
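20 nM HPGD preincubated 15 min at room temperature with compound in 50 mM Tris-HCl pH 8, 0.01% Tween 20. Started with 1 mM NAD+ and 30 uM prostaglandin E2; NADH fluorescence (360/450 nm) read 5 times over 30-s intervals, last minus first.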
HPGD inh cf: confirmation of human HPGD inhibitors. shares compounds with HPGD block. recombinant HPGD, NADH fluorescence, PGE2 substrate. Potency, µM (highest dose often 57.1 µM), for inactives: at the highest dose activity change, negative = inhibition, hits mostly inhibitors. 90% of 90 active
ALDH1A1 inh-2: Confirms inhibition of human ALDH1A1 with counterscreen; AID 493210; Potency, µM (top dose mostly 57.1 µM), inactives show at the highest dose activity change, negative = inhibition, hits mostly inhibitors; purified ALDH1A1, NADH fluorescence, propionaldehyde/NAD+; shares compounds with ALDH1A1 inh-1; 90% of 90 active
An asterisk follows results filed as active; ? = inconclusive; · = not tested or not shown; [ ] = dose if it differs, or a comment. Hits are enriched below; roughly 11% of the tested compounds scored in any of these assays. Unless noted, the call rests on the fitted dose curve.

SMILES	ALDH1A1 inh-1	PNC inhibitor	HPGD block	others
NC[C@H](CC(=O)O)c1ccc(Cl)cc1	9%	·	2%
CC(=O)C(Sc1ncnc2c1nnn2-c1ccc(F)cc1)C(=O)N(C)C (centres undefined)	2.5µM*	-12	11µM*
CC(=O)NC(Cc1ccc(N(CCCl)CCCl)cc1)C(=O)NC(CC(C)C)C(=O)O (centres undefined)	2.2µM*	·	·
CCCc1nc2ccccc2c(=O)n1-c1cccc(OC)c1	10%	6	-3%
COc1ccc2c(c1)CCC1C2CC[C@@]2(C)C1CC[C@@H]2NCCCCCCN1C(=O)C=CC1=O (some centres undefined)	0.5µM*	·	-12%	ALDH1A1 inh-2=5µM*
COc1ccc(C[C@H]2c3cc(OC)c(OC)cc3CCN2C)cc1OC	3%[20.9 µM]	·	-8%
CCCCC/C=C\C/C=C\C/C=C\CCCCC(=O)NCCO	-1%	·	-3%
CC(=O)[C@H]1[C@H](C#N)CC2C3CC=C4C[C@@H](O)CCC4(C)C3CCC21C (some centres undefined)	-2%	·	-3%
S=c1[nH]nc(C2CC2)n1Cc1ccco1	?	-5	-28%
Clc1nc(Cl)nc(Nc2ccccc2Cl)n1	-1%	·	-3%
Cn1cccc1/C=C1\C(=O)NC(=O)N(CCC2=CCCCC2)C1=O	?	?	-13%
Cc1ncsc1CCOC(=O)c1ccc([N+](=O)[O-])cc1	-9%	-13	-17%
CC[C@H](C)[C@H](NC(=O)[C@@H]1CCCN1C(=O)[C@H](CCC(=O)O)NC(=O)[C@@H](NC(=O)[C@H](Cc1ccccc1)NC(=O)[C@@H]1CCCN1C(=O)[C@@H](N)Cc1ccc(O)cc1)C(C)C)C(=O)O	-2%	·	·
CCC[CH2][Sn]([Cl])([Cl])[Cl]	?	·	-3%
Cc1ccc(-n2c(-c3nn(C)c(C)c3Cl)n[nH]c2=S)cc1	32µM*	?	28µM*
O=C(O)C[C@H]1OCC=C2CN3CC[C@@]45C6=CC(=O)C(=O)C([N+](=O)[O-])=C6N[C@H]4[C@H]1[C@H]2C[C@@H]35	-6%[13.5 µM]	·	-5%
Cc1ccc(-c2nc(N3CCOCC3)s[n+]2-c2ccccc2)cc1	2.5µM*	24	0.16µM*	HPGD inh cf=3.2µM*
CCCCNC(=O)OC(C)CNC(=O)Oc1cccc(C)c1 (centres undefined)	?	-4	-2%
CC(=O)Nc1ccccc1OP1(=O)COc2ccccc2OC1	3%	?	-5%	HPGD inh cf=-11%
CN1CCc2cc3c(cc2[C@@H]1[C@@H]1OC(=O)c2c1ccc1c2OCO1)OCO3	7%[20.9 µM]	·	-1%
CCN1CCN(c2ccc(N)c(C)c2)CC1	2%	·	·
Cn1c2ccccc2c2c(C(=O)N3CCC4(CC3)OCCO4)cn(C3CCCCC3)c(=O)c21	?	17	?
O=C(c1ccc2c(c1)ncn2C1CCCCCC1)N1CCC2(CC1)OCCO2	-13%	30	14µM*

High-throughput results deposited in PubChem by National Center for Advancing Translational Sciences (NCATS).
